An excerpt weighted towards active compounds, which were near 19% of everything screened.
MCF10A rerep – A quantitative high throughput screen for small molecules that induce DNA re-replication in MCF 10a normal breast cells | MCF 10A DNA re-replication, Hoechst nuclear intensity, 48 h | Potency, µM (top dose mostly 46.1 µM), hits mostly activators | actives 2.9% (n = 350,000); also: nearly all actives have a fitted effect of over 50% in size
BCR signal inh – qHTS Assay to Find Inhibitors of Chronic Active B-Cell Receptor Signaling; AID 493014, 2011; ABC-DLBCL IkBa-CBG/CBR reporter, luminescence ratio, 4 h; Potency, µM (series often up to 46.1 µM), hits mostly inhibitors; actives 0.05% (n = 340,000); active = well fitted inhibition curve with a large enough effect in the signal ratio, with a control signal flat, not every such curve was filed as active; inconclusive = small, poorly fitted or top-dose-only effect, or effect the other way, or a change in a side signal; the % refers to the signal ratio
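TMD8 ABC-DLBCL cells carrying doxycycline-inducible green luciferase fused to IkappaBalpha plus unfused red luciferase were exposed to compounds (up to 46 uM) for 4 hrs at 37C. Activity came from the overlap-corrected green/red luminescence ratio.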
SW480 rerep – A quantitative high throughput screen for small molecules that induce DNA re-replication in SW480 colon adenocarcinoma cells; SW480 DNA re-replication, Hoechst DNA content imaging, 48 h; Potency, µM (series often up to 46.1 µM), most hits filed as activators; actives 1.8% (n = 340,000); AID 624297, 2012; also: nearly all actives have a fitted effect of over 55% in size
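Quantitative HTS format with DMSO vehicle controls; 48 hr drug incubation at 37 C, then 40 min Hoechst staining and scanning imager measurement at 405 nm excitation.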
TDP1 cell CPT – qHTS for Inhibitors of human tyrosyl-DNA phosphodiesterase 1 (TDP1): qHTS in cells in presence of CPT; chicken DT40 Tdp1-/-;hTDP1 cells + 20 nM CPT, ATP luminescence, 48 h; Potency, µM (doses to about 46.2 µM), usual class: inhibitors; actives 12% (n = 420,000); AID 686979, 2013; also: nearly all actives have a fitted effect of over 55% in size
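Chicken DT40 Tdp1-/- cells stably complemented with human TDP1 were seeded at 400 cells/well in medium containing 20 nM camptothecin, exposed to pin-transferred compounds, and grown at 37 °C for at least 48 hr. Viability was read as ATP luminescence.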
DT40 TDP1 no CPT – qHTS for Inhibitors of human tyrosyl-DNA phosphodiesterase 1 (TDP1): qHTS in cells in absence of CPT; DT40 Tdp1-/- hTDP1 cells, no CPT, ATP luminescence, 48 h; Potency, µM (top dose mostly 46.2 µM), hits mostly inhibitors; actives 15% (n = 420,000); AID 686978, 2013; also: nearly all actives have a fitted effect of over 55% in size
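Stably hTDP1-transfected Tdp1-null chicken DT40 cells were treated with library compounds minus camptothecin and grown for at least 48 hr at 37 °C, after which cellular ATP was quantified by luminescence.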
IL-1B inflam inh – qHTS for Inhibitors of Inflammasome Signaling: IL-1-beta AlphaLISA Primary Screen | THP-1 LPS/ATP IL-1B secretion, AlphaLISA, 16 h; hits give low values | activity change, % at 57.5 µM | actives 4.7% (n = 360,000) | AID 743279, 2014; in the data active = activity change below about -50%; inconclusive = mostly about -30% to -49%
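Secreted IL-1B measured by AlphaLISA bead assay after 16 h compound exposure of THP-1 cells; compounds (final up to 57.5 uM) added 1 h before LPS (250 ng/mL) and ATP (1.25 mM) stimulation; lower signal means less secretion.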
Hits are given with their value; . = inactive; ? = inconclusive; / = not tested or not shown. Unless noted, calls follow the shape of the dose curve; as a rule, active = well fitted curve in the direction sought with a large enough effect; inconclusive = small, poorly fitted or top-dose-only effect, or another doubt; inactive = no such curve, though single readings can be large; an effect the other way counts as inactive or inconclusive.

SMILES	MCF10A rerep	BCR signal inh	SW480 rerep	TDP1 cell CPT	DT40 TDP1 no CPT	IL-1B inflam inh
COc1ccc(C(=O)NNC(=S)NC(=O)C(C)(C)C)cc1	.	?	.	6.51µM	7.31µM	-101.6
CN(C)c1nc(CN2CCCCC2c2cccnc2)nc2ccccc12 (centres undefined)	/	/	/	.	.	/
CCOc1ccc(NC(=O)COc2ccc(S(=O)(=O)N3CCOCC3)cc2)cc1	.	.	.	3.3µM	?	.
O=C(/C=C/c1ccccc1)c1ccc2c(c1)OCO2	?	?	?	18.4µM	?	.
CN(C)c1ccc(CNC(=O)c2cc(S(=O)(=O)N3CCOCC3)cn2C)cc1	.	.	.	.	.	.
Cc1[nH]n(-c2ccc(Cl)cc2)c(=O)c1/C=N/c1nnc(-c2ccccc2)s1	.	.	.	?	16µM	.
COCCCn1c(=N)c(C(=O)NCc2ccco2)cc2c(=O)n3ccccc3nc21	/	/	/	.	.	/
COc1ccc(-c2csc(N(Cc3ccco3)C(=O)c3cccs3)n2)cc1	.	.	.	?	?	.
Nc1ncnc2c1nc(-c1ccccc1)n2C1OC(CO)C(O)C1O (centres undefined)	/	/	/	.	.	-50.4
Fc1ccc2nncc(SCc3ccccc3Cl)c2c1	18µM	/	.	?	?	.
COC(=O)CCCC1=CC2=C(c3ccccc3)C(=O)C(C)(OC(=O)C3CCCC3)C(=O)C2=CN1Cc1ccc(OC)cc1 (centres undefined)	.	.	.	23µM	?	.
CC(C)N1CCc2[nH]c(=S)[nH]c(=O)c2C1	.	.	.	?	16µM	.
C[C@@H]1CN([C@H](C)CO)C(=O)CCCn2nncc2CO[C@H]1CN(C)Cc1ccc(-c2ccccc2)cc1	/	/	/	?	?	.
CC(C)(C)c1nnc(NC(=O)C2CC(=O)N(CCc3ccc(F)cc3)C2)s1 (centres undefined)	.	.	.	.	.	.
CC(C)(C)OC(=O)N1CCN(C(=O)c2[nH]cnc2C(=O)Nc2ccc(Cl)cc2)CC1	.	.	.	?	?	-52
Cc1ccc(S(=O)(=O)N(C)c2ccc(OC(=O)c3cccs3)cc2)cc1C	.	.	.	?	?	.
Cc1c(C)n(C)c2ccc(C(=O)NCCCN3CCCC3)cc12	.	.	.	.	.	.
c1ccc2c(c1)c1cccc3ccc4cccc2c4c31	.	.	.	.	.	.
O=c1cc(CN2CCCCC2)c2c(ccc3ccccc32)o1	/	/	/	?	?	.
CCc1nn2c(=O)cc(COc3ccc(/C=C(\C#N)C(=O)Nc4ccc(C)cc4)cc3)nc2s1	/	/	/	.	.	/
CCOc1ccc(NC(=O)Nc2nnc(N3CCCCC3C)s2)cc1 (centres undefined)	/	/	/	23µM	23µM	/
CC(C)C(=O)N1CCN(c2ccc(NC(=O)c3ccc4c(c3)OCCO4)cc2Cl)CC1	18µM	.	.	?	23µM	-97
Cc1c(C(=O)N(C)C)sc2c1c(=O)n(-c1ccccc1C(F)(F)F)c(=O)n2Cc1cccc(F)c1	/	.	/	.	.	/
CC(C)N(C(C)C)S(=O)(=O)c1ccc(N2CCc3ccccc3C2)nc1	?	?	.	?	?	-106
Cc1ccc(NC(=O)COc2coc(CN3CCc4ccccc4C3)cc2=O)c(C)c1	?	.	.	?	?	.
SMILES	MCF10A rerep	BCR signal inh	SW480 rerep	TDP1 cell CPT	DT40 TDP1 no CPT	IL-1B inflam inh
CCCc1ccc(C(O)c2ncc(-c3ccccc3F)[nH]2)cc1 (centres undefined)	/	/	/	18µM	?	.
COc1ccc2nc(C)cc(N3CCN(S(=O)(=O)c4ccccc4F)CC3)c2c1	.	.	.	?	3.3µM	?
COc1ccccc1Cc1c(-c2ccc(OC)c(OC)c2)nc2c(Cl)cc(C(F)(F)F)cn12	/	/	/	.	.	.
CC1CC1C(=O)N1CCN(S(=O)(=O)c2cc(C(F)(F)F)cc(C(F)(F)F)c2)CC1 (centres undefined)	.	.	.	16µM	?	.
FC(F)Oc1ccc(C2N=C(c3ccccc3)NO2)cc1 (centres undefined)	.	?	.	.	.	.
CC(C)(C)c1ccc(C2Sc3ccccc3NC3=C2C(=O)c2ccccc23)cc1 (centres undefined)	/	/	/	16.4µM	?	/
Cc1nn(CCCC(=O)NCCc2ccccc2)c(=O)c2nccn12	.	.	.	.	.	.
CN(CCCN(Cc1ccc(Cl)cc1)c1ccc(Br)cn1)C(=S)NCCCc1cnc[nH]1	/	/	/	13µM	?	/
CCOC(=O)N1CCN(C(=O)CSCC(=O)N=c2sc3ccccc3n2C)CC1	.	/	.	16µM	?	.
C/C(=N\NC(=O)c1cc(O)cc(O)c1)c1ccc(NC(=O)Cc2ccccc2)cc1	.	?	.	.	.	.
Cc1ccc(C)c(S(=O)(=O)N2CCCCC2CCNC(=O)C(=O)NCc2ccco2)c1 (centres undefined)	?	.	?	16µM	8.2µM	.
O=C(Cn1cnc2c(nnn2Cc2ccc(F)cc2)c1=O)N1CCCCC1	.	.	.	.	.	.
COc1ccc(N2CCN(CCCNC(=O)CCC(=O)N3CCOc4ccc(Cl)cc43)CC2)cc1	.	.	.	?	?	.
Cc1cc(Oc2cc(NN3CCCCC3)c([N+](=O)[O-])cc2[N+](=O)[O-])c(C(=O)c2ccccc2)cc1Cl	.	.	.	21µM	?	.
CC(=O)[C@H]1CC[C@H]2[C@@H]3C=CC4=CC(=O)CC[C@@]4(C)[C@H]3CC[C@]12C	.	/	.	/	/	/
CSc1ccc(Cl)c(C(=O)Nc2nccs2)c1	.	?	.	.	.	.
Cc1cc(C)c2[nH]c(=O)c(CN(CC3CCCO3)S(=O)(=O)c3ccc4c(c3)OCCO4)cc2c1 (centres undefined)	.	.	.	?	23.1µM	?
S=C(NCCCCN(Cc1ccc(Cl)cc1)c1ccc(Br)cn1)NCCCc1cnc[nH]1	/	/	/	7.1µM	.	/
O=C(N/N=C/c1cccnc1)/C(=C\c1cccs1)NC(=O)c1ccccc1	.	.	/	.	.	.
Cc1cc(C)cc(N(C(=O)c2ccccn2)C(C(=O)NC2CCCCC2)c2cccs2)c1 (centres undefined)	.	.	.	?	.	.
CC1(C)CC(=O)C=C(NC2CCCC(O)C2)C1 (centres undefined)	?	.	.	.	.	.
Cc1nsc(Nc2ccc([N+](=O)[O-])cc2)c1C#N	.	?	.	2.6µM	2.3µM	.

Compound activity deposited in PubChem by National Center for Advancing Translational Sciences (NCATS).
